Data: PubChem BioAssay

test: JC-1 mitochondrial potential readout, lung cancer cells – cell-based, A549, JC-1 fluorescence, basal, 24 h, 100 nL, profiling panel (AID 1138); settings: higher = more signal;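 also: A549 lung adenocarcinoma cells under basal conditions with no added stimulus; test concentration not given here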

| Structure (SMILES) | z-score |
| --- | --- |
| CO[C@H]1COC(=O)[C@H](CCSC)NC(=O)CC=C[C@@H](C)COC(=O)[C@@H](OCc2ccccc2)C=C[C@@H]1C | 0.676 |
| CCC(=O)[C@]12O[C@@]3([C@@H]4C(=O)OCC[C@@H]41)N(Cc1ccccc1)C(C)=C(C(=O)OC)[C@@H](c1ccccc1)N3C2=O | 1.27 |
| COC(=O)[C@@]1(Cc2ccc(OC)cc2)[C@H]2c3cc(C(=O)N(C)C)n(CCc4ccc(OC)c(Br)c4)c3C[C@H]2CN1C(=O)c1ccccc1 | 0.37 |
| C#CCCCON=C1C[C@@H](O)[C@@H](O)[C@@H]2[C@@H]3C(=O)N(Cc4ccc5c(c4)OCO5)C(=O)[C@@H]3CC[C@H]12 | -0.421 |
| COC(=O)c1c(CC[C@@H](CO)NC(=O)N[C@H](Cn2cc(-c3cncn3C)nn2)C(C)C)oc(C(C)=O)c1C(=O)OC | -0.315 |
| CCOC(=O)C1=CC[C@@H](c2ccc(-c3ccc(OCc4ccccc4)cc3)c(OC)c2)N(S(=O)(=O)c2ccc(C)cc2)[C@H]1c1ccccc1 | 1.63 |
